# Calls of active or inactive are those of the source.
# Tests used:
# [1] = small molecules captured by biotinylated probe aFSTL3 – biochemical, small-molecule microarray, fluorescence 635/667, stem cell growth factor project, primary screen (AID 1064); details: higher = more signal;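 also: measures binding of the biotinylated anti-FSTL3 antibody to printed compounds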
# [2] = binders from COS7 lysate, DM2A8 probe, primary screen, torsin A project, cell lysate, small-molecule microarray, fluorescence 635/667 (AID 1065); details: higher = more signal, COS7 lysate expressing mutant human TOR1A
# [3] = small molecules captured by biotinylated probe aFGF2 – biochemical, small-molecule microarray, fluorescence 635/667, stem cell growth factor project, primary screen (AID 1067); details: higher = more signal;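 also: measures binding of biotinylated aFGF2 protein to printed compounds on slides; z-score merges feature fluorescence and signal-to-noise across triplicate slides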
# [4] = small molecules captured by biotinylated probe aFGF10 – biochemical, small-molecule microarray, fluorescence 635/667, stem cell growth factor project, primary screen (AID 1071); details: higher = more signal;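 also: score merges 667 nm spot intensity and signal to noise from triplicate slides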
# [5] = target: Neurogenic locus notch homolog protein 2 (Homo sapiens) (UniProt Q04721); test: small molecules binding Notch2 protein – biochemical, small-molecule microarray, 635 nm fluorescence, stem cell growth factors, primary screen (AID 1073); details: higher = more signal
# [6] = target: Pro-neuregulin-1, membrane-bound isoform (Homo sapiens) (UniProt Q02297); test: small molecules binding neuregulin-1 protein – biochemical, small-molecule microarray, fluorescence 635/667, psychiatric disease protein project, primary screen (AID 1075); details: NRG1 binding, 635 nm fluorescence, higher = more signal;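 also: score combines 667 nm spot fluorescence with signal to noise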
# [7] = tested on: Neuregulin-1 EGF-like domain; test: small molecules binding NRG1 EGF domain – biochemical, small-molecule microarray, 635 nm fluorescence, primary screen (AID 1081); details: higher = more signal;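 also: binding of the protein to compounds printed on small-molecule microarray slides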
# [8] = FRG1 expression reporter modulators in myotubes – cell-based, C2C12 myotubes, firefly/Renilla luciferase, luminescence, FRG1 inhibition for FSHD, primary screen (AID 1084); details: FRG1 promoter luciferase, higher = more signal, called active from +8 up or from −8 down
# [9] = small molecules captured by biotinylated probe aFST – biochemical, small-molecule microarray, fluorescence 635/667, stem cell growth factor project, primary screen (AID 1086); details: higher = more signal;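 also: score merges 667 nm fluorescence with signal-to-noise of each printed compound spot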
# [10] = binders of probe aHhip on microarray, primary screen, stem cell growth factor project, biochemical, small-molecule microarray, fluorescence 635/667 (AID 1087); details: higher = more signal;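 also: score merges spot fluorescence at 667nm with spot signal to noise ratio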
# [11] = tested on: PRMT1 (protein arginine N-methyltransferase 1); test: small molecules binding arginine methyltransferase PRMT1 – biochemical, small-molecule microarray, 635 nm fluorescence, primary screen (AID 1088); details: higher = more signal;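 also: binding of Prmt1 protein to compounds spotted on small-molecule microarray slides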
# [12] = growth effects on S. cerevisiae YJM789 – YJM789 clinical isolate, OD600, 24 h, basal, primary screen (AID 1089); details: higher = more signal, called active from +8 up or from −8 down;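 also: growth of clinical yeast isolate S. cerevisiae YJM 789 seeded 1000 cells per well; test concentration not given here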
# [13] = S. pombe growth modifiers, basal conditions – strain 972, OD600, 24 h, no modulator, primary screen (AID 1090);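 also: basal condition with compound alone and no growth modifier present; test concentration not given here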; details: S. pombe 972 growth, higher = more signal, called active from +8 up or from −8 down
# [14] = budding yeast growth modifiers under rapamycin – strain BY4716, OD600, 96 h, primary screen (AID 1091); also: test concentration not given here; details: S. cerevisiae BY4716 + rapamycin, higher = more signal, called active from +8 up or from −8 down
# [15] = target: Torsin-1A-interacting protein 2 (Homo sapiens) (UniProt Q8NFQ8); test: small molecules binding lysate-expressed LULL1 – cell lysate, human LULL1 lysate, 635/667 nm fluorescence, primary screen (AID 1092); details: small-molecule microarray, hLULL1 lysate binding, 635 nm fluorescence; higher = more signal;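 also: probe is lysate of COS7 cells overexpressing human LULL1; score merges per-feature 667 nm fluorescence with signal-to-noise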
# [16] = optical density change of DRC41 E. coli – strain DRC41, OD650, 24 h, E. coli filamentation project, primary screen (AID 1093);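 also: MC1000 strain lacking acrAB efflux and sulA so SOS filamentation is blocked; test concentration not given here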; details: E. coli DRC41 growth, higher = more signal, called active from +8 up or from −8 down
# [17] = probe aLefty2 binding to arrayed compounds – biochemical, biotinylated probe, 635/667 nm fluorescence, primary screen (AID 1094); details: small-molecule microarray, higher = more signal;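 also: score merges spot fluorescence near 667 nm with spot signal-to-noise ratio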
# [18] = tested on: Noggin (protein binding on small-molecule microarray); test: small molecules binding Noggin protein – biochemical, 635/667 nm fluorescence, primary screen (AID 1095); details: 635 nm fluorescence, higher = more signal;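 also: score merges 667 nm feature fluorescence with signal to noise over triplicate slides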
# [19] = target: Neurogenic locus notch homolog protein 3 (Homo sapiens) (UniProt Q9UM47); test: small molecules binding NOTCH3 protein – biochemical, 635/667 nm fluorescence, primary screen (AID 1096); details: small-molecule microarray, 635 nm fluorescence, higher = more signal
# [20] = probe aEGFR binding to arrayed compounds – biochemical, biotinylated probe, 635/667 nm fluorescence, primary screen (AID 1097); details: small-molecule microarray, higher = more signal;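 also: probe is a biotinylated anti-EGFR antibody binding compounds printed on slides; score combines fluorescence near 667 nm and signal to noise of each spot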
# Chain of Torsin-1A-interacting protein 2 (Homo sapiens) (Q8NFQ8 whole entry, looked up): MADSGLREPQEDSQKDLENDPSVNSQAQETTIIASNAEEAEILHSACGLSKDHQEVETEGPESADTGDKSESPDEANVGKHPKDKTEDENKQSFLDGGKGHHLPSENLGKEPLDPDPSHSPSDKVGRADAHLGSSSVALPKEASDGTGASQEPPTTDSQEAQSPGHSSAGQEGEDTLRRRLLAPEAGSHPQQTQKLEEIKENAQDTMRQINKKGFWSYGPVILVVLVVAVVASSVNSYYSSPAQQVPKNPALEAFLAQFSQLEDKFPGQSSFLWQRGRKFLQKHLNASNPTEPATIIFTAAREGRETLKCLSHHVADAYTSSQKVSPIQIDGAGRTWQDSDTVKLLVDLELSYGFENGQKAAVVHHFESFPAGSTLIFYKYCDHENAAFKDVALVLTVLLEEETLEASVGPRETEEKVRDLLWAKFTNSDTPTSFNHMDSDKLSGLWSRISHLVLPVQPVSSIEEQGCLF
# Chain of Pro-neuregulin-1, membrane-bound isoform (Homo sapiens) (Q02297 whole entry, looked up, the tested form may be a part, canonical isoform): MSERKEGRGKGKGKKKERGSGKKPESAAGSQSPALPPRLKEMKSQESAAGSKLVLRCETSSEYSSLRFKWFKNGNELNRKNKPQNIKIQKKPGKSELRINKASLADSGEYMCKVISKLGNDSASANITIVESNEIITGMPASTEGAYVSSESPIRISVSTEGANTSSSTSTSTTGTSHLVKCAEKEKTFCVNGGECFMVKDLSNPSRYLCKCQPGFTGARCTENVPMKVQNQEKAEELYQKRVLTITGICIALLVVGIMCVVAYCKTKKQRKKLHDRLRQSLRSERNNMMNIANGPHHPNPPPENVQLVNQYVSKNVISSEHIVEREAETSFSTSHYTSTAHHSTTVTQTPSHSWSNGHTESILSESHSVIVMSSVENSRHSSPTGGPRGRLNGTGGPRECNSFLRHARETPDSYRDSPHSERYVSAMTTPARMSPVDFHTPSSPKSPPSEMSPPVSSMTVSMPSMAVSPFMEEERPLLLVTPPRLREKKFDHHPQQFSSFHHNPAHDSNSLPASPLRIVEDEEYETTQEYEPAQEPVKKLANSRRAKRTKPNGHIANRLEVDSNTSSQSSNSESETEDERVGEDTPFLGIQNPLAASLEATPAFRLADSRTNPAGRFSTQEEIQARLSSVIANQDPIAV
# Chain of Neurogenic locus notch homolog protein 2 (Homo sapiens) (Q04721 whole entry, looked up, canonical isoform): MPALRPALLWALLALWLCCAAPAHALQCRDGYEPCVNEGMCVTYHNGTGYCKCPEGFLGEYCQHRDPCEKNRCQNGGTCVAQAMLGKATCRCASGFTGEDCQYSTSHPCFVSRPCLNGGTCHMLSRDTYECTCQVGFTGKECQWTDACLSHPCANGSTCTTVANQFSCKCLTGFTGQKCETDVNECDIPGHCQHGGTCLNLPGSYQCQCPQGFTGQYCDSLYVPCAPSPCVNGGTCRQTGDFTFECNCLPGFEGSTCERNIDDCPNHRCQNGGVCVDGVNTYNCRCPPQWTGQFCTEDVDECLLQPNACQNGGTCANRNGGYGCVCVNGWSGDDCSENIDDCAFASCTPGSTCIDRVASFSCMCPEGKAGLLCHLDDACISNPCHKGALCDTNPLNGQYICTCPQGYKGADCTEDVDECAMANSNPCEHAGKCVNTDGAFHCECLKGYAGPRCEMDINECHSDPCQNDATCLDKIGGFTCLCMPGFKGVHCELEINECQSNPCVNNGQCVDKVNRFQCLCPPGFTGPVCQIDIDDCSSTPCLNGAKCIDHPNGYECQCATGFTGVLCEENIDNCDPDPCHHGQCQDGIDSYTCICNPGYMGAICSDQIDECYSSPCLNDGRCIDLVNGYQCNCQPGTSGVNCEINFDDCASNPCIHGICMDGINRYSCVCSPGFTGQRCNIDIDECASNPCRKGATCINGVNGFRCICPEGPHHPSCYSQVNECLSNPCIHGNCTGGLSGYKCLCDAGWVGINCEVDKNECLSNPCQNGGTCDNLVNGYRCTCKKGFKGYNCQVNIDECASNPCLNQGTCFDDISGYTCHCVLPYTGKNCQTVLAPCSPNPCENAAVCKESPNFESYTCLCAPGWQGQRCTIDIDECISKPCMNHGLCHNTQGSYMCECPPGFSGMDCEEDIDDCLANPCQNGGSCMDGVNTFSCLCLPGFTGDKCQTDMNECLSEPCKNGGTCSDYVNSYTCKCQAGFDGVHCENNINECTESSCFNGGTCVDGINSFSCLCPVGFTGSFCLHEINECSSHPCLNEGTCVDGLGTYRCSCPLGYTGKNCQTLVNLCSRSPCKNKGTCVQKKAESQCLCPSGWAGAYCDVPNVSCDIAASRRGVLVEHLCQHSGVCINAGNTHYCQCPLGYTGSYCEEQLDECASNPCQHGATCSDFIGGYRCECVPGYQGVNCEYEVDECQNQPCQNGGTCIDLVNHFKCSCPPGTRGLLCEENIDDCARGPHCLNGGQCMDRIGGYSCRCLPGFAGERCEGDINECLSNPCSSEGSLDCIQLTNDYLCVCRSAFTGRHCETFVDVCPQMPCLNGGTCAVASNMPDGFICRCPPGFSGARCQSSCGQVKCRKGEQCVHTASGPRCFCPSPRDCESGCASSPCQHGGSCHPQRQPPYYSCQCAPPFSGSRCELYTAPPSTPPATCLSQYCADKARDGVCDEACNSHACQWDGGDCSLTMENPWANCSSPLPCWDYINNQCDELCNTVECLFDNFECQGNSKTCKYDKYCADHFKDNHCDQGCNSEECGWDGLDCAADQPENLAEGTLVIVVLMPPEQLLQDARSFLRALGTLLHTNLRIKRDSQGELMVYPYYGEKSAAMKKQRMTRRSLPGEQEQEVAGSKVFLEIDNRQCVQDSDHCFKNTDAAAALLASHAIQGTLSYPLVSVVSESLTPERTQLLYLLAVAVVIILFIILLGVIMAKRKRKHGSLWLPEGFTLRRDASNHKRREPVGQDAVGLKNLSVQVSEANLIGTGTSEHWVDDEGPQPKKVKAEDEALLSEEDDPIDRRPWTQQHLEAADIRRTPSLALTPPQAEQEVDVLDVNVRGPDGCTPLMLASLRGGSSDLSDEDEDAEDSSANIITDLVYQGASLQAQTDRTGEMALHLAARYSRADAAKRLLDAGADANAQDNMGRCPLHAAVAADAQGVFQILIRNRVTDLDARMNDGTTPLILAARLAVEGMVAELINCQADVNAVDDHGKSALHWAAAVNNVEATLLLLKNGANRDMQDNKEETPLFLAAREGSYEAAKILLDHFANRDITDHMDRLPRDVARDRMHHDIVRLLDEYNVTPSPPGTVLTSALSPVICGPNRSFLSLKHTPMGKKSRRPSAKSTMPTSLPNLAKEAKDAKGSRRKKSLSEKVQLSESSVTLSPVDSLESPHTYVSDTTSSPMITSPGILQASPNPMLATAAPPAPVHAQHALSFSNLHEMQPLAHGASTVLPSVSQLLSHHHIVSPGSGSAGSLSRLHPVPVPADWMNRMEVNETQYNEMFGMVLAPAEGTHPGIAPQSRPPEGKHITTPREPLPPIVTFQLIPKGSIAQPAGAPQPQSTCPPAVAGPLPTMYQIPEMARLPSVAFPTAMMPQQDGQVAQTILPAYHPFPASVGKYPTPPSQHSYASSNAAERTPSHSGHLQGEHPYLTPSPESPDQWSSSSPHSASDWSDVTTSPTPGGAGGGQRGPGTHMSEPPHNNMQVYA
compound,measurement,setting,value
COc1ccc([Si](C)(C)[C@H]2[C@H](CCn3cc([C@H](O)c4ccccc4)nn3)O[C@@]3(C(=O)N(Cc4cccc(N5CCC5=O)c4)c4ccccc43)[C@@H]2C)cc1,composite z-score,[1],0.386
same,composite z-score,[2],0.238
same,composite z-score,[3],-0.0894
same,composite z-score,[4],0.164
same,composite z-score,[5],-0.404
same,composite z-score,[6],-0.0001
same,composite z-score,[7],0.557
same,z-score,[8],-1.99 (inactive)
same,composite z-score,[9],-0.0509
same,composite z-score,[10],-0.191
same,composite z-score,[11],0.423
same,z-score,[12],-1.89 (inactive)
same,z-score,[13],0.399 (inactive)
same,z-score,[14],1.82 (inactive)
same,composite z-score,[15],0.276
same,z-score,[16],1.41 (inactive)
same,composite z-score,[17],-0.196
same,composite z-score,[18],0.806
same,composite z-score,[19],0.349
same,composite z-score,[20],-0.167
COc1ccc([Si](C)(C)[C@@H]2[C@@H](CC(=O)N(CCO)Cc3ccccc3)O[C@]3(C(=O)N(C)c4ccccc43)[C@H]2C)cc1,composite z-score,[1],1.02
same,composite z-score,[2],-0.135
same,composite z-score,[3],-0.0336
same,composite z-score,[4],0.628
same,composite z-score,[5],0.525
same,composite z-score,[6],0.872
same,composite z-score,[7],1.11
same,z-score,[8],-2.19 (inactive)
same,composite z-score,[9],1.21
same,composite z-score,[10],0.411
same,composite z-score,[11],1.54
same,z-score,[12],-0.943 (inactive)
same,z-score,[13],0.14 (inactive)
same,z-score,[14],0.451 (inactive)
same,composite z-score,[15],1.81
same,z-score,[16],-0.0145 (inactive)
same,composite z-score,[17],0.512
same,composite z-score,[18],1.21
same,composite z-score,[19],0.963
same,composite z-score,[20],0.238
Cc1cc(C)c(C(O)C2C=CC3C(=O)N(C)C(=O)C3N2Nc2ccccc2)c(C)c1 (stereo not given),composite z-score,[1],1.19
same,composite z-score,[2],0.732
same,composite z-score,[3],0.462
same,composite z-score,[4],0.93
same,composite z-score,[5],1.64
same,composite z-score,[6],1.26
same,composite z-score,[7],1.27
same,z-score,[8],0.016 (inactive)
same,composite z-score,[9],2.01
same,composite z-score,[10],0.872
same,composite z-score,[11],0.378
same,z-score,[12],-0.304 (inactive)
same,z-score,[13],0.569 (inactive)
same,z-score,[14],-0.448 (inactive)
same,composite z-score,[15],2.41
same,z-score,[16],-1.32 (inactive)
same,composite z-score,[17],1.24
same,composite z-score,[18],0.0355
same,composite z-score,[19],0.533
same,composite z-score,[20],0.907
CN(C)C(=O)[C@@]1(CCC(=O)OC(C)(C)C)N=C(c2ccc(OCCCO)cc2)O[C@H]1c1ccccc1,composite z-score,[1],1.01
same,composite z-score,[2],2.11
same,composite z-score,[3],0.112
same,composite z-score,[4],0.31
same,composite z-score,[5],-0.282
same,composite z-score,[6],1.92
same,composite z-score,[7],1.33
same,z-score,[8],-0.624 (inactive)
same,composite z-score,[9],0.356
same,composite z-score,[10],0.597
same,composite z-score,[11],1.41
same,z-score,[12],-0.365 (inactive)
same,z-score,[13],-0.0946 (inactive)
same,z-score,[14],-0.213 (inactive)
same,composite z-score,[15],3.55
same,z-score,[16],-0.444 (inactive)
same,composite z-score,[17],0.346
same,composite z-score,[18],0.94
same,composite z-score,[19],0.0453
same,composite z-score,[20],0.0197
Cc1c(NC(=O)CC#N)c(=O)n(-c2ccccc2)n1C,composite z-score,[1],-0.436
same,composite z-score,[2],0.114
same,composite z-score,[3],-0.0996
same,composite z-score,[4],0.374
same,composite z-score,[5],0.348
same,composite z-score,[6],0.379
same,composite z-score,[7],0.483
same,z-score,[8],1.66 (inactive)
same,composite z-score,[9],0.404
same,composite z-score,[10],-0.498
same,composite z-score,[11],0.175
same,z-score,[12],-1.36 (inactive)
same,z-score,[13],-0.263 (inactive)
same,z-score,[14],-0.722 (inactive)
same,composite z-score,[15],1.16
same,z-score,[16],-0.325 (inactive)
same,composite z-score,[17],-0.225
same,composite z-score,[18],0.407
same,composite z-score,[19],0.66
same,composite z-score,[20],-0.0856
COCCOC(=O)N1C(=O)[C@@]2(c3cc(C#CCC(C(=O)OC)C(=O)OC)ccc31)[C@H](C(=O)N1CCN(c3ncccn3)CC1)[C@H]1C(=O)O[C@H](c3ccccc3)[C@H](c3ccccc3)N1[C@@H]2c1ccc(OCCO)cc1,composite z-score,[1],-0.462
same,composite z-score,[2],0.185
same,composite z-score,[3],-0.0293
same,composite z-score,[4],0.0875
same,composite z-score,[5],0.213
same,composite z-score,[6],0.386
same,composite z-score,[7],1.06
same,z-score,[8],-0.644 (inactive)
same,composite z-score,[9],0.0723
same,composite z-score,[10],-0.0088
same,composite z-score,[11],1.55
same,z-score,[12],-0.485 (inactive)
same,z-score,[13],0.196 (inactive)
same,z-score,[14],5.21 (inactive)
same,composite z-score,[15],2.26
same,z-score,[16],1.36 (inactive)
same,composite z-score,[17],-0.184
same,composite z-score,[18],0.668
same,composite z-score,[19],0.946
same,composite z-score,[20],-0.141
C#CCN(C(/C=C/c1ccccc1)CO)C(C(=O)O)c1ccccc1 (stereo not given),composite z-score,[1],-0.27
same,composite z-score,[2],-0.769
same,composite z-score,[3],-0.159
same,composite z-score,[4],0.263
same,composite z-score,[5],0.0504
same,composite z-score,[6],-0.165
same,composite z-score,[7],-0.435
same,z-score,[8],1.2 (inactive)
same,composite z-score,[9],-0.652
same,composite z-score,[10],-0.284
same,composite z-score,[11],-1.05
same,z-score,[12],0.339 (inactive)
same,z-score,[13],-1.13 (inactive)
same,z-score,[14],0.148 (inactive)
same,composite z-score,[15],-0.595
same,z-score,[16],2.19 (inactive)
same,composite z-score,[17],-0.0849
same,composite z-score,[18],0.274
same,composite z-score,[19],-0.715
same,composite z-score,[20],-0.101
CCOC(=O)C1=CCC(c2ccc([N+](=O)[O-])cc2)N(S(=O)(=O)c2ccc(C)cc2)C1 (stereo not given),composite z-score,[1],0.557
same,composite z-score,[2],-0.0288
same,composite z-score,[3],-0.0878
same,composite z-score,[4],0.294
same,composite z-score,[5],0.716
same,composite z-score,[6],0.459
same,composite z-score,[7],0.81
same,z-score,[8],-2.47 (inactive)
same,composite z-score,[9],0.406
same,composite z-score,[10],-0.174
same,composite z-score,[11],-0.394
same,z-score,[12],1.33 (inactive)
same,z-score,[13],2.26 (inactive)
same,z-score,[14],4.61 (inactive)
same,composite z-score,[15],1.28
same,z-score,[16],0.638 (inactive)
same,composite z-score,[17],0.0478
same,composite z-score,[18],-0.281
same,composite z-score,[19],0.422
same,composite z-score,[20],0.0296
CO[C@H]1O[C@H](CO)[C@@H](OC(=O)Nc2ccc(Oc3ccccc3)cc2)[C@H](OC(=O)Nc2ccccc2)[C@H]1OC(=O)Nc1ccccc1,composite z-score,[1],0.096
same,composite z-score,[2],0.95
same,composite z-score,[3],0.0732
same,composite z-score,[4],1.16
same,composite z-score,[5],1.48
same,composite z-score,[6],1.3
same,composite z-score,[7],1.39
same,z-score,[8],0.119 (inactive)
same,composite z-score,[9],0.446
same,composite z-score,[10],-0.0346
same,composite z-score,[11],1.55
same,z-score,[12],1.48 (inactive)
same,z-score,[13],0.613 (inactive)
same,z-score,[14],-1.75 (inactive)
same,composite z-score,[15],3.26
same,z-score,[16],0.939 (inactive)
same,composite z-score,[17],0.286
same,composite z-score,[18],0.7
same,composite z-score,[19],1.13
same,composite z-score,[20],0.13
C[C@H]1NC(=O)[C@H](Cc2ccccc2)NC(=O)[C@@]23C(=O)N[C@@H](Cc4ccccc4)C2[C@H](C)[C@@]2(C)O[C@H]2C3/C=C/C/C=C\CNC1=O (stereo not given in full),composite z-score,[1],-0.231
same,composite z-score,[2],0.32
same,composite z-score,[3],-0.0878
same,composite z-score,[4],-0.32
same,composite z-score,[5],-0.221
same,composite z-score,[6],-0.547
same,composite z-score,[7],-0.867
same,z-score,[8],0.049 (inactive)
same,composite z-score,[9],-0.146
same,composite z-score,[10],0.238
same,composite z-score,[11],-0.839
same,z-score,[12],0.967 (inactive)
same,z-score,[13],0.266 (inactive)
same,z-score,[14],0.865 (inactive)
same,composite z-score,[15],-1.32
same,z-score,[16],1 (inactive)
same,composite z-score,[17],-0.0724
same,composite z-score,[18],-0.389
same,composite z-score,[19],-0.795
same,composite z-score,[20],-0.183

# Reference: PubChem BioAssay
